Assay results published in PubChem BioAssay AID1159580 (chemical genetic matrix, 2015).
Out of some 5,500 compounds screened, about 2,000 (36%) were called active. Inconclusive results (about 18%) are left out. Rule as the data show it: active = normalized growth mostly below about 0.91 (no sharp cut-off); inconclusive = no clear call, values can overlap the other calls; inactive = mostly above about 0.92. The list shows a part of the results.

Test: chemical genetic growth profiling, strain panel (AID 1159580);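 also: tested at 20 µM; growth read once vehicle control cultures reached saturation at 30 °C; 1 = growth at the plate median or of vehicle wells; lower values mean less growth of the strain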
Details: growth OD

Measured: normalized growth

CC(C(=O)O)c1ccc(-c2ccccc2)c(F)c1 (configuration not stated)
active: S. cerevisiae deletion strains, locus YJR066W, strain TOR1, stronger effect = lower value 0.762 | S. cerevisiae deletion strains, locus YKL068W, stronger effect = lower value 0.912 | S. cerevisiae deletion strains, locus YKL085W, strain MDH1 (second series), stronger effect = lower value 0.919 | S. cerevisiae deletion strains, locus YKL085W, strain MDH1, stronger effect = lower value 0.919 | S. cerevisiae deletion strains, locus YKR001C, strain vps1, stronger effect = lower value 0.827 | S. cerevisiae deletion strains, locus YLR113W, strain HOG1, stronger effect = lower value 0.62 | S. cerevisiae deletion strains, locus YLR262C, strain YPT6 (second series), stronger effect = lower value 0.846 | S. cerevisiae deletion strains, locus YNL183C, strain NPR1, stronger effect = lower value 0.783 | S. cerevisiae deletion strains, locus YNL248C, strain rpa49, stronger effect = lower value 0.817 | S. cerevisiae deletion strains, locus YNL271C, strain bni1, stronger effect = lower value 0.888 | S. cerevisiae deletion strains, locus YNL298W, strain CLA4, stronger effect = lower value 0.792 | S. cerevisiae deletion strains, locus YOR231W, strain MKK1, stronger effect = lower value 0.732 | S. cerevisiae deletion strains, locus YPL256C, strain CLN2, stronger effect = lower value 0.736 | S. cerevisiae deletion strains, locus YPR141C, strain kar3, stronger effect = lower value 0.913
inactive: S. cerevisiae deletion strains, locus YJR043C, strain POL32, stronger effect = lower value 0.979 | S. cerevisiae deletion strains, locus YJR075W, strain HOC1, stronger effect = lower value 0.978 | S. cerevisiae deletion strains, locus YKL009W, strain mrt4, stronger effect = lower value 0.899 | S. cerevisiae deletion strains, locus YKL160W, strain elf1, stronger effect = lower value 1.03 | S. cerevisiae deletion strains, locus YKR026C, strain gcn3, stronger effect = lower value 0.977 | S. cerevisiae deletion strains, locus YKR091W, strain srl3, stronger effect = lower value 0.988 | S. cerevisiae deletion strains, locus YLL001W, strain dnm1, stronger effect = lower value 1.02 | S. cerevisiae deletion strains, locus YLL026W, stronger effect = lower value 0.987 | S. cerevisiae deletion strains, locus YLL041C, strain sdh2, stronger effect = lower value 0.97 | S. cerevisiae deletion strains, locus YLR027C, strain aat2, stronger effect = lower value 0.976 | S. cerevisiae deletion strains, locus YLR039C, strain RIC1, stronger effect = lower value 0.79 | S. cerevisiae deletion strains, locus YLR058C, strain SHM2, stronger effect = lower value 0.99 | S. cerevisiae deletion strains, locus YLR102C, strain apc9, stronger effect = lower value 0.954 | S. cerevisiae deletion strains, locus YLR221C, strain rsa3, stronger effect = lower value 1 | S. cerevisiae deletion strains, locus YLR258W, strain gsy2, stronger effect = lower value 0.983 | S. cerevisiae deletion strains, locus YLR262C, strain YPT6, stronger effect = lower value 0.773 | S. cerevisiae deletion strains, locus YLR268W, strain sec22, stronger effect = lower value 0.955 | S. cerevisiae deletion strains, locus YLR320W, strain mms22, stronger effect = lower value 1.05 | S. cerevisiae deletion strains, locus YLR330W, strain CHS5, stronger effect = lower value 0.969 | S. cerevisiae deletion strains, locus YLR342W, strain FKS1 (second series), stronger effect = lower value 0.936 | S. cerevisiae deletion strains, locus YLR342W, strain FKS1, stronger effect = lower value 0.984 | S. cerevisiae deletion strains, locus YLR357W, strain rsc2, stronger effect = lower value 1.01 | S. cerevisiae deletion strains, locus YLR370C, strain arc18, stronger effect = lower value 0.989 | S. cerevisiae deletion strains, locus YLR371W, strain rom2, stronger effect = lower value 0.996 | S. cerevisiae deletion strains, locus YLR384C, strain iki3, stronger effect = lower value 1.01 | S. cerevisiae deletion strains, locus YLR418C, strain cdc73, stronger effect = lower value 1.01 | S. cerevisiae deletion strains, locus YML016C, strain PPZ1, stronger effect = lower value 0.981 | S. cerevisiae deletion strains, locus YML032C, strain rad52, stronger effect = lower value 0.951 | S. cerevisiae deletion strains, locus YML120C, strain ndi1, stronger effect = lower value 0.996 | S. cerevisiae deletion strains, locus YML124C, strain tub3, stronger effect = lower value 0.96 | S. cerevisiae deletion strains, locus YMR058W, strain fet3, stronger effect = lower value 0.994 | S. cerevisiae deletion strains, locus YMR078C, strain ctf18, stronger effect = lower value 0.94 | S. cerevisiae deletion strains, locus YMR125W, strain sto1, stronger effect = lower value 1 | S. cerevisiae deletion strains, locus YMR129W, stronger effect = lower value 0.968 | S. cerevisiae deletion strains, locus YMR205C, strain PFK2, stronger effect = lower value 1.03 | S. cerevisiae deletion strains, locus YMR223W, strain ubp8, stronger effect = lower value 1.02 | S. cerevisiae deletion strains, locus YMR231W, strain pep5, stronger effect = lower value 0.969 | S. cerevisiae deletion strains, locus YMR307W, strain GAS1, stronger effect = lower value 0.938 | S. cerevisiae deletion strains, locus YNL067W, strain RPL9B, stronger effect = lower value 0.974 | S. cerevisiae deletion strains, locus YNL071W, strain lat1, stronger effect = lower value 0.985 | S. cerevisiae deletion strains, locus YNL209W, strain ssb2, stronger effect = lower value 1.01 | S. cerevisiae deletion strains, locus YNL233W, strain BNI4, stronger effect = lower value 0.991 | S. cerevisiae deletion strains, locus YNL250W, strain rad50, stronger effect = lower value 0.908 | S. cerevisiae deletion strains, locus YNL307C, strain MCK1, stronger effect = lower value 0.947 | S. cerevisiae deletion strains, locus YNL322C, strain KRE1 (second series), stronger effect = lower value 0.964 | S. cerevisiae deletion strains, locus YNL322C, strain KRE1, stronger effect = lower value 0.975 | S. cerevisiae deletion strains, locus YNR049C, strain mso1, stronger effect = lower value 0.981 | S. cerevisiae deletion strains, locus YNR052C, strain pop2, stronger effect = lower value 0.952 | S. cerevisiae deletion strains, locus YOL012C, strain htz1 1.06 | S. cerevisiae deletion strains, locus YOL147C, strain pex11, stronger effect = lower value 0.969 | S. cerevisiae deletion strains, locus YOR001W, strain rrp6, stronger effect = lower value 0.95 | S. cerevisiae deletion strains, locus YOR061W, strain CKA2, stronger effect = lower value 0.973 | S. cerevisiae deletion strains, locus YOR069W, strain VPS5, stronger effect = lower value 0.994 | S. cerevisiae deletion strains, locus YOR070C, strain gyp1, stronger effect = lower value 1 | S. cerevisiae deletion strains, locus YOR080W, strain dia2, stronger effect = lower value 1.01 | S. cerevisiae deletion strains, locus YOR083W, strain WHI5, stronger effect = lower value 1.03 | S. cerevisiae deletion strains, locus YOR106W, strain vam3, stronger effect = lower value 0.994 | S. cerevisiae deletion strains, locus YOR136W, strain idh2, stronger effect = lower value 0.989 | S. cerevisiae deletion strains, locus YOR144C, strain elg1, stronger effect = lower value 0.965 | S. cerevisiae deletion strains, locus YOR184W, strain ser1, stronger effect = lower value 0.972 | S. cerevisiae deletion strains, locus YOR265W, strain rbl2, stronger effect = lower value 1 | S. cerevisiae deletion strains, locus YOR270C, strain vph1, stronger effect = lower value 1.05 | S. cerevisiae deletion strains, locus YOR290C, strain snf2, stronger effect = lower value 0.97 | S. cerevisiae deletion strains, locus YOR316C, strain cot1, stronger effect = lower value 0.965 | S. cerevisiae deletion strains, locus YPL051W, strain arl3, stronger effect = lower value 0.981 | S. cerevisiae deletion strains, locus YPL078C, strain atp4, stronger effect = lower value 1 | S. cerevisiae deletion strains, locus YPL106C, strain sse1, stronger effect = lower value 1.05 | S. cerevisiae deletion strains, locus YPL240C, strain hsp82, stronger effect = lower value 0.985 | S. cerevisiae deletion strains, locus YPR119W, strain clb2, stronger effect = lower value 0.95 | S. cerevisiae deletion strains, locus YPR163C, strain tif3, stronger effect = lower value 0.957 | S. cerevisiae deletion strains, locus YPR167C, strain met16, stronger effect = lower value 0.962 | S. cerevisiae deletion strains, strain wtn01, stronger effect = lower value 0.971 | S. cerevisiae strains, strain wild type, stronger effect = lower value 0.968
